Structures are written as SMILES. This is part of a sample that, as a whole, favours compounds with a hit. Of some 83,000 tested, about 20% had one in any assay.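 48-hour exposure, single concentration, 96-well plates; percent growth endpoint where 0 means no net growth. Active: below 10.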 A number with no mark means an inactive call. Calls of active or inactive are those of the source.

The test has as its system NCI-H322M lung. As to the kind of experiment: NCI-60 one-dose screen, 48 h (100 = growth as untreated, 0 = no growth, -100 = all killed). The conditions noted are these: 10 µM unless noted. Here is the method: Growth inhibition of the NCI-H322M human Non-Small Cell Lung tumor cell line is measured as a screen for anti-cancer activity. Cells are grown in 96 well plates and exposed to the test compound for 48 hours. Compounds are tested at a single concentration, which is 10^-5 M for most compounds. The reported endpoint is percent growth (GI% or GIPRCNT), where numbers from 0 - 100% represent growth inhibition, and numbers from -100% - 0 represent cell death. For example, a value of 40 represents 60% growth inhibition. A value of 0 means no net growth occurred over the course of the experiment. A value of -40 indicates 40% of cells at the beginning of the experiment died by the end of the experiment. A value of -100 means all cells are dead at the end of the experiment.
NCI-60 Human Tumor Cell Lines Screen was performed using the standard one-dose NCI protocol, which is described in more detail at https://dtp.cancer.gov/discovery_development/nci-60/default.htm.
Compounds with GIPRCNT values below 10 were considered active. Activity score was based on GIPRCNT using the following formula: […]
Score is 0 for GIPRCNT values of 100 or above, 50 for GIPRCNT values of 0, and 100 for GIPRCNT values of -100.
For the compound `O=c1oc2c(cc1-c1ccc([N+](=O)[O-])cc1)C(O)Oc1ccccc1-2` (stereo not given), the growth was 107%.

As for `O=[N+]([O-])c1cc([N+](=O)[O-])c(N2CCCC2)cc1NN=C(c1ccc(O)cc1)c1ccc(O)cc1`, the growth is 91.7%. Regarding `C[C@@H]1CN(c2nc3c(cc2F)c(=O)c(C(=O)O)cn3C(C)(C)C)C[C@H](C)N1`, the growth was 93.7%. For `O=Cc1ccccc1C(=O)O`, the growth is 96.7%. In the case of `CC1CN(C2CCCCC2)C(=O)NC1=O` (stereo not given), the growth was 80.5%.

In the case of `COc1ccc(C2=NN(C(C)=O)C(c3c(C)nn(-c4ccccc4)c3N3CCOCC3)C2)cc1` (stereo not given), the growth was 101%.

For the compound `CC1C(C)N(C(=O)CCl)c2ccccc2N1C(=O)CCl` (stereo not given), the growth is 3.9% (active).

Consider `O=C(c1ccc(N2CCOCC2)cc1[N+](=O)[O-])N1CCOCC1`, for which the growth is 111%. To `CC[C@@H](c1ccc(O)c(O)c1)[C@@H](CC)c1ccc(O)c(O)c1` belongs 97%; to `C/C(=C\CCc1ccoc1)CC/C=C(\C)CCCN1CCOCC1`, 84.5%; to `NC(=O)c1cc(Br)cc(Br)c1NS(=O)(=O)c1ccccc1`, 94.5%. Consider `O=C1/C(=C/c2cccc(Cl)c2)CCc2ccccc21`, for which the growth was 98.5%.

For `COC(=O)Nc1ccc2ccc3c(NC(=O)OC)ccc4ccc1c2c43` (tested in a mixture with another compound), the growth is 65%. With `Cc1ccc(S(=O)(=O)N2CCN(C(=O)CSc3nc4ccc(C)cc4[nH]3)CC2)cc1`, the growth was 116%.

Consider `COc1cc(C2CC(C3C(=O)N(C)C(=O)N(C)C3=O)=NN2c2cc(Cl)cc(Cl)c2)cc(OC)c1OC` (stereo not given), for which the growth is 104%. In the case of `CCNCCCn1c2c(c3ccc(F)cc3c1=O)C(=O)c1cc(OC)cnc1-2`, the growth is -3.52% (active). For `CNCCCn1c2c(c3ccc(F)cc3c1=O)C(=O)c1cc(OC)cnc1-2`, the growth is -1.98% (active). Regarding `C(#Cc1ccccc1C#Cc1ccccn1)c1ccc(OCCCCCCOc2ccc(C#Cc3ccccc3C#Cc3ccccn3)cc2)cc1`, the growth is 67.8%. For the compound `CCCCCCCC[Si](OCC)(OCC)OCC`, the growth was 103%. In the case of `C=C1CCC2C(C)(COC(=O)CC)C(OC(=O)CC)CCC2(C)C1C/C=C1/C(=O)OCC1OC(=O)CC` (stereo not given), the growth is 75.6%. In the case of `CCOC(=O)N1CCC(N=C2CSc3nnc(-c4cc(C(F)(F)F)cc(C(F)(F)F)c4)n3N2)CC1` it was 67.4%. `C[C@H]1O[C@@H](O[C@H]2[C@@H](O)C[C@H](O[C@H]3[C@@H](O)C[C@H](O[C@H]4CC[C@]5(C)C6C[C@@H](O)[C@]7(C)[C@@H](C8=CC(=O)OC8)CC[C@]7(O)C6CC[C@@H]5C4)O[C@@H]3C)O[C@@H]2C)C[C@H](O)[C@@H]1O` (stereo not given in full): the growth is -75.3% (active). On to `O=C(O)CCNS(=O)(=O)c1ccc(-c2ccccc2)cc1`, for which the growth was 129%.

Regarding `COC(=O)[C@H](Cc1cn(C)cn1)NC(=O)[C@H](C)NC(=O)Nc1cc(C(F)(F)F)cc(C(F)(F)F)c1`, the growth was -54.6% [100 µM] (active). In the case of `C/C(=C\CCc1ccoc1)CC/C=C(\C)CCCC1COC(=O)C1` (stereo not given), the growth is 88.9%. Regarding `O=C(Nc1ccc(Cl)cc1)Nc1nc2ccc(OC(F)(F)F)cc2o1`, the growth is 113%. In the case of `Oc1c(Cl)cc(Cl)c(Cl)c1Cc1c(O)c(Cl)cc(Cl)c1Cl` it was -1.98% (active); in that of `CCSc1ncc(Br)c(Sc2nc(N)nc3nc[nH]c23)n1`, 89.1%. As to `OCCN1CCN(CCCN2c3ccccc3Sc3ccc(C(F)(F)F)cc32)CC1`, the growth was 65%. For `COc1ccc(NS(=O)(=O)N2CCCCC2)cc1`, the growth was 102%. For the compound `COc1cc(/C(Cl)=C/C=C/C(=O)c2c(C)[n+]([O-])c3ccc(Cl)cc3[n+]2[O-])cc(OC)c1OC`, the growth is 96.3%. For `Cc1ccc(NC(=O)c2sc3nc4c(cc3c2N)C(=O)CCC4)cc1`, the growth was 55.8%. In the case of `O=C1OC2(c3ccccc31)c1ccccc1-c1ccccc12`, the growth was 103%.

`Cc1ccc(-c2csc(N)n2)cc1`: the growth is 107%. As to `CCOC1Oc2ccccc2C(=O)/C1=N/c1nccs1` (stereo not given), the growth was 99.7%. To `Cc1cc(=O)oc2cc(OCCn3c(C)nn(-c4ccc(Cl)cc4)c3=O)ccc12` belongs 58.7%. For `COc1cccc(N2CCN(c3cccc(C)n3)CC2)c1`, the growth was 103%. Turning to `O=C(CNC(=O)c1cccc2ccccc12)Nc1ccccc1Cc1ccccc1`, the growth was 78.4% [5 µM].

Consider `O=c1[nH]c(SCc2ccccc2)nc2nc(Nc3ccc(NC(=S)Nc4ccccc4)cc3)nc(-c3ccc(O)cc3O)c12`, for which the growth was 121%. `CCCCCCCCCCN1CCC(N2CCCCC2)CC1`: the growth is 88%.

These data come from PubChem BioAssay (NCI).
